About 310 (0.13%) of roughly 230,000 compounds were called active. Not shown: some 2% with an inconclusive outcome. The entries come from a sample that favours actives as a whole. Unmarked numbers belong to inactive results. Calls come from the whole dose curve; as a rule, active = well fitted activation curve with a large enough effect; inconclusive = small, poorly fitted or top-dose-only effect; inactive = no such curve, though single readings can be large or run the other way.
experiment: qHTS Multiplex Assay to Identify Dual Action Probes in a Cell Model of Huntington: Cytoprotection (ATP); details: PC12 HTT-Q103 induced, ATP luminescence, 40 h; series mostly up to 56.4 µM; cytoprotection (ATP increase): at the top concentration; note: nearly all actives have a fitted effect of over 45% in size;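 for cytoprotection (ATP increase): toxic huntingtin expression switched on by the ecdysone agonist tebufenozide; % of control where 0% means no effect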
Procedure, shortened: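 PC12 cells with ecdysone-inducible HTT exon 1 Q103-GFP, induced with 100 nM tebufenozide and co-treated with library compounds in a dose series (1536-well, 1500 cells/well). Cytoprotection read as ATP content by ATPlite luminescence.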
Potency is the fitted concentration of half-maximal effect.

| Compound | cytoprotection (ATP increase) | Potency |
| --- | --- | --- |
| COc1ccc(C(C)=O)cc1CN1C(=O)NC2(CCCCC2C)C1=O (centres undefined) | -14.3% |  |
| O=C(/C=C/c1cccc(F)c1)NC1CC1 | 25.8% |  |
| C=CC1(C)CC(=O)C2(O)C(C)(O1)C(OC(C)=O)C(O)C1C(C)(C)CCC(O)C12C (centres undefined) | 1.35% |  |
| CC[C@@]12C=C(/C=C/c3ccccc3)[C@](CC)(C1)[C@H](c1ccccc1)CC2=O | -0.493% |  |
| COc1ccc(-c2nc3c(c4c2C[C@H](c2ccccc2)OC4)CN(C(=O)c2ccco2)CC3)c(C)c1 | -10% [at 10 µM] |  |
| N#C/C(=C\C1=C(N2CCOCC2)C(=C\c2ccccc2)/CC1)C(=O)Nc1ccccc1F | 6.74% [at 10 µM] |  |
| Cc1cc2oc(=O)cc(-c3ccccc3)c2c(C)c1/C=C/c1ccc(F)cc1 | 7.14% |  |
| CC(Nc1oc(-c2ccccc2)nc1-c1ccccc1)c1ccccc1 (centres undefined) | -70.1% |  |
| COc1ccc(NC(=S)NC2CCS(=O)(=O)C2)cc1 (centres undefined) | 2.72% [at 0.074 µM] |  |
| COC(=O)C1=C(C(=O)OC)[C@@H]2N(C)c3ccccc3[C@@]23C[C@@H](C(=O)OC)N(S(=O)(=O)c2ccc(Br)cc2)C3=N1 | 7.44% [at 10 µM] |  |
| CC(C)(O)c1ccccc1CC[C@H](SCC1(CC(=O)O)CC1)c1cccc(/C=C/c2ccc3ccc(Cl)cc3n2)c1 | -10.2% |  |
| CC(OC(=O)CNS(=O)(=O)/C=C/c1ccccc1)C(=O)Nc1ccc(S(=O)(=O)N2CCCC2)cc1 (centres undefined) | 15.7% [at 10 µM] |  |
| Cc1ccc(S(=O)(=O)N2CCC(=O)N([C@H](COCc3ccccc3)Cc3ccccc3)CC2)cc1 | -2.62% |  |
| CC(C)[C@@H]1NC(=O)[C@H](Cc2ccccc2)NC(=O)[C@@H](CC(=O)O)NC(=O)CNC(=O)[C@H](CCCNC(=N)N)NC1=O | -24.7% |  |
| C/C=C(\C)C(=O)O[C@H]1CC(C)=C2C(=O)C=C(C)C2[C@@H]2OC(=O)[C@@](C)(OC(=O)C=C(C)C)C21 (some centres undefined) | 11.5% |  |
| C=C1c2cccc(OC)c2O[C@H](C(=O)OCC)[C@@H]1CCCCCC | -42.4% |  |
| COC(=O)c1cc(NC(=O)CN2CCN(C(C)=O)CC2)cc(C(=O)OC)c1 | -18.4% |  |
| COc1cc2c(cc1OC)CC(=O)N(CCCN(C)C[C@H]1Cc3cc(OC)c(OC)cc31)CC2 | 32.3% |  |
| CCOC(=O)C1=C(C)c2ccccc2OC1C(=O)OCC (centres undefined) | inactive |  |
| O=C(c1cc2ccccc2o1)N1CCN(Cc2ccccc2)CC1 | -59.7% |  |
| C[C@H](NC(=O)c1nc[nH]c1C(=O)N[C@@H](C)C(=O)OC(C)(C)C)C(=O)OC(C)(C)C | 22% [at 10 µM] |  |

| Compound | cytoprotection (ATP increase) | Potency |
| --- | --- | --- |
| NCCC(=O)c1ccccc1N | -7.14% |  |
| CCN1C(=O)N[C@@H](CCc2ccccc2)C(C(=O)OC)=C1C | -1.46% [at 10 µM] |  |
| NC(=O)c1sc(-c2ccsc2)cc1N | -22.8% |  |
| Cc1ccc(CC2(O)CCN(CCOc3ccc(O)cc3)CC2)cc1 | -66.8% |  |
| CC(=O)CC(c1ccccc1)C1C(=O)Oc2ccccc2C1=O (centres undefined) | 19% |  |
| COCCN(C(=O)c1ccccc1F)c1c(N)n(Cc2ccccc2)c(=O)[nH]c1=O | 6.32% |  |
| COc1cc(OC)c2c(c1)OC(=O)CC2c1cc(OC)c(OC)c(OC)c1 (centres undefined) | 10.6% |  |
| COc1cccc(-c2cc(=O)c3cc(NC(=O)c4ccc(C)cc4)ccc3[nH]2)c1 | -326% |  |
| Clc1ccc(C(Cn2ccnc2)OCc2ccsc2Cl)c(Cl)c1 (centres undefined) | -66.1% |  |
| C#CCCOC(=O)N1C2=NC(C(=O)OC)=C(C(=O)OC)[C@@H]3N(C)c4ccc(OC)cc4[C@]23C[C@H]1C(=O)OC | -19.2% [at 10 µM] |  |
| CC1=C2[C@@H](O)[C@H]([C@@H](C)C(=O)NCCC(C)C)CC[C@@]2(C)C=CC1=O | 16% |  |
| COc1cccc(CC(=O)N2CCc3nc(COc4ccccc4)c4c(c3C2)CO[C@@H](C)C4)c1 | 16.2% [at 10 µM] |  |
| COc1ccc(N=Nc2ccc(O)c(P(=O)(c3ccccc3)c3ccccc3)c2)cc1 | 13.4% [at 10 µM] |  |
| C=C1O[C@@](CO)(n2cnc3c(N)ncnc32)[C@H](O)[C@@H]1O | -56.7% |  |
| COCCNc1nc2nonc2nc1N(C)Cc1ccc(C)cc1 | -6.59% [at 10 µM] |  |
| Cc1ccccc1CSCCNC(=O)c1ccc(Cl)c(S(=O)(=O)N2CCOCC2)c1 | -0.687% [at 10 µM] |  |
| COc1cccc(NC(=O)CN(C)CC(=O)Nc2ccc3c(c2)CCC3)c1 | 19.6% [at 10 µM] |  |
| C=CCC1CCC(=O)N2CCCC12 (centres undefined) | 30.3% [at 96.6 µM] |  |
| CCCCC/C=C\C/C=C\C/C=C\CCCCC(=O)NCC(=O)O | 19.8% |  |
| Cc1csc(-c2nc3ccccc3n2C)n1 | -116% [at 1.9 µM] |  |
| COC(=O)N1C(/C=C/C=C/c2ccc(OC)cc2)=Cc2ccccc2C1CC(C)=O (centres undefined) | -21.1% [at 10 µM] |  |

| Compound | cytoprotection (ATP increase) | Potency |
| --- | --- | --- |
| COc1ccc(-c2nc3c(c4c2C[C@H](c2ccccc2)OC4)CN(C(=O)C2CC2)CC3)c(C)c1 | 6.89% [at 10 µM] |  |
| S=C(NCCCc1cnc[nH]1)NCCCN(Cc1ccc(Cl)c(Cl)c1)c1ccc(Br)cn1 | -350% |  |
| O=C(CSc1ncnc2c1nnn2Cc1ccc(F)cc1)NC1CCCC1 |  | 1.26 µM (active) |
| C[C@H]1Cc2c(-c3ccccc3)nc3c(c2CO1)CN(S(=O)(=O)c1ccc(Cl)c2nonc12)CC3 | -22.4% [at 10 µM] |  |
| O=C(Nc1cccc(C(F)(F)F)c1)c1cc(Br)cc(Br)c1O | -60.4% |  |
| CC[C@H](C)[C@@H](NC(=O)O[C@@H]1C(=O)c2cc(OC)ccc2O[C@H]1c1cccc(OC)c1)C(=O)OC | -40.8% |  |
| COc1cccc([C@@H]2Oc3ccc(Br)cc3C(=O)[C@H]2OC(=O)NCc2ccc3c(c2)OCO3)c1 | -21.2% |  |
| C=CC1=C2C=C(C3CC3)N(C(CO)CO)C=C2C(=O)C(C)(OC(=O)c2ccco2)C1=O (centres undefined) | -26.7% [at 10 µM] |  |
| CCCCC/C=C\C/C=C\CCCCCCCCCC(=O)NCC(=O)O | 2.32% |  |
| O=C1C=C(c2ccccc2)CCC1 | 8.09% |  |
| COC(=O)CSc1ccc2nnc(CCNS(=O)(=O)c3ccc(C)cc3)n2n1 | -3.13% |  |
| O=C1c2ccccc2NC(c2ccc(-c3cccc(Cl)c3)o2)N1O (centres undefined) | -70.6% [at 10 µM] |  |
| CC1(OC(=O)c2ccc(Cl)nc2)C(=O)Cc2cc(-c3ccsc3)ncc2C1=O (centres undefined) | -9.48% [at 10 µM] |  |
| COc1cccc([C@@H]2Oc3ccc(Br)cc3C(=O)[C@H]2OC(=O)NCCc2ccc(OC)c(OC)c2)c1 | -49.1% |  |
| O=C(Cn1cnc2c(nnn2Cc2ccc(F)cc2)c1=O)NCc1ccc2c(c1)OCO2 | 7.52% [at 10 µM] |  |
| Cc1ccc(Nc2nc(N)nc(CSc3nnc(C)s3)n2)cc1 | 18.8% [at 10 µM] |  |
| C=CC(C1=CC(=O)C=CC1=O)c1ccc(O)cc1 (centres undefined) | 14.6% |  |
| O=c1c(O)c(Br)ccc2c(Br)c(O)c(O)c(O)c12 | -29.5% |  |
| Cc1ccc(-c2ncc(Cl)cc2-c2ccc(S(C)(=O)=O)cc2)cn1 | -6.4% |  |
| CC(C)(C)OC(=O)NCCCCC1=CC2=CC(=O)C(C)(OC(=O)c3cccs3)C(=O)C2=CO1 (centres undefined) | -20.7% |  |
| O=C(N/N=C/c1cccc2cccnc12)[C@H]1C[C@@H]1c1ccccc1 | 23.6% [at 10 µM] |  |

| Compound | cytoprotection (ATP increase) | Potency |
| --- | --- | --- |
| NC(=O)C1CCN(C(=O)c2ccc(-c3ccccc3)cc2)CC1 | inactive |  |
| COC(=O)C/C=C/[C@@H](C)[C@H](NC(=O)OCC(Cl)(Cl)Cl)c1ccccc1 | -3.44% |  |
| COCOc1cc(OC)ccc1C(=O)/C=C/c1ccc([N+](=O)[O-])cc1 | -28.1% |  |
| Cc1cc2oc(=O)cc(-c3ccccc3)c2c(C)c1-c1ccc(OC(F)(F)F)cc1 | -0.152% |  |
| CC1(OC(=O)C2CCCC2)C(=O)C=C2C=C(c3ccc(C#N)cc3)OC=C2C1=O (centres undefined) | 14.5% |  |
| O=C1CCC[C@@H]2CC(N3CCCCC3)C[C@@H]3CCN1[C@H]23 (some centres undefined) | inactive |  |
| CCCCC/C=C\C/C=C\C/C=C\CCCCCCC(N)=O | 26.9% |  |
| C/C(CC(=O)NC(C)c1ccccc1)=N\NC(N)=S (centres undefined) | 8.79% [at 10 µM] |  |
| CC(N)(C(=O)O)c1ccc(-c2nn[nH]n2)cc1 (centres undefined) | -10.3% |  |
| COCCNc1nc(-c2ccccc2)nc2c1oc1ccccc12 | 13.7% [at 10 µM] |  |
| COc1ccc(/C=C2\NC(=O)[C@@H]3Cc4ccccc4CN3C2=O)cc1 | -17.8% |  |
| COC(=O)C1=C(C(=O)OC)[C@@H]2Nc3ccccc3[C@@]23C[C@@H](C(=O)OC)N(S(=O)(=O)c2ccc([N+](=O)[O-])cc2)C3=N1 | 9.32% [at 10 µM] |  |
| CNC(=O)C1(C)C=CC2(CCCCC2)N1C(C)=O (centres undefined) | 20.6% |  |
| c1ccc(CSc2ncnc3c2sc2nc(N4CCOCC4)c4c(c23)CCCC4)cc1 | -2.4% |  |
| O=C1OCCN1C(=O)[C@H]1[C@H](c2ccccc2)C(c2ccc(F)cc2)=NN1c1ccccc1 | -95.6% |  |
| Cc1ccc(-c2cccc([C@H]3[C@@H]4C=CC[C@@H](C)[C@@H]4C(=O)N3Cc3ccccc3)c2)cc1 | -64.7% |  |
| CN(C)Cc1ccccc1C1(O)c2ccccc2CSc2ccccc21 (centres undefined) | -4.28% |  |
| COc1ccc(CC(N)C(=O)NC2C(O)[C@H](n3cnc4c(N(C)C)ncnc43)O[C@@H]2CO)cc1 (some centres undefined) | -162% |  |
| COC(=O)c1c(CCl)noc1C(=O)NC(C)C | -17.6% |  |
| CSc1ncccc1C(=O)N1CCCC(CCC(=O)NCc2ccccc2F)C1 (centres undefined) | 4.93% [at 10 µM] |  |
| CCOC(=O)CCNC(=O)N1CCCC(C(=O)c2ccccc2SC)C1 (centres undefined) | 2.06% [at 10 µM] |  |

Reference: PubChem BioAssay AID1471 (National Center for Advancing Translational Sciences (NCATS), 2008)
